The text below walks through data of PubChem BioAssay (EPA / NIEHS).

Inconclusive results are not listed. The source made the active and inactive calls. Rule for the calls, unless noted: active = hit-call score of the fitted dose curve at least 0.9, where 1 is the maximum; inactive = score below 0.9.

Read-out in test [1]: Phosphatase and tensin (PTEN), PTEN (gene 5728)
The experiment in a line: LTEA_HepaRG_PTEN: Life Technologies and Expression Analysis (LTEA) Assay for Phosphatase and tensin (PTEN) using HepaRG (AID 2283523). The conditions noted are these: mRNA level, 48 h; actives raise or lower the signal. The gist of the method: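 Read-out: TaqMan qRT-PCR of PTEN transcript, normalized to three housekeeping genes, fitted in both directions against 0.5% DMSO. Differentiated human HepaRG cultures received chemicals for 48 h, eight-point half-log series topping at 100 uM.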

Read-out in test [2]: solute carrier (SLC22A1), SLC22A1 (gene 6580)
The experiment in a line: LTEA_HepaRG_SLC22A1: Life Technologies and Expression Analysis (LTEA) Assay for solute carrier (SLC22A1) using HepaRG (AID 2283524). The conditions noted are these: mRNA level, 48 h; actives raise or lower the signal. Put shortly: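 Transcript level of SLC22A1 quantified by qRT-PCR (normalized to three housekeeping genes) after 48 h chemical exposure of HepaRG cells, eight concentrations up to 100 µM, half-log steps, 0.5% DMSO vehicle. Gain or loss relative to DMSO fitted bidirectionally.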

Read-out in test [3]: Pyruvate Dehydrogenase Kinase 4 (PDK4), PDK4 (gene 5166)
The experiment in a line: LTEA_HepaRG_PDK4: Life Technologies and Expression Analysis (LTEA) Assay for Pyruvate Dehydrogenase Kinase 4 (PDK4) using HepaRG (AID 2283525). The conditions noted are these: mRNA level, 48 h; actives raise or lower the signal. The gist of the method:
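Readout is qRT-PCR of PDK4 transcript, normalized to three housekeeping genes, with bidirectional fitting against 0.5% DMSO vehicle. Differentiated HepaRG cells were treated 48 h in serum-free induction medium, duplicate wells, eight-point half-log series topping at 100 uM.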

Read-out in test [4]: NAD(P)H dehydrogenase [quinone] 1 (NQO1), NQO1 (gene 1728)
The experiment in a line: LTEA_HepaRG_NQO1: Life Technologies and Expression Analysis (LTEA) Assay for NAD(P)H dehydrogenase [quinone] 1 (NQO1) using HepaRG (AID 2283526). The conditions noted are these: mRNA level, 48 h; actives raise or lower the signal. The gist of the method: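 qRT-PCR read-out (Fluidigm TaqMan), normalized to three housekeeping genes, after 48 h chemical exposure of HepaRG cells. Concentrations: eight points, top 100 uM, half-log steps, 0.5% DMSO vehicle. Gain or loss of signal fitted relative to DMSO.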

Read-out in test [5]: Nuclear factor erythroid 2-related factor 2 (Homo sapiens) (UniProt Q16236)
The experiment in a line: LTEA_HepaRG_NFE2L2: Life Technologies and Expression Analysis (LTEA) Assay for Nuclear factor erythroid 2-related factor 2 (NFE2L2) Transcription Factor using HepaRG (AID 2283527). The settings on record: mRNA level, 48 h; actives raise or lower the signal. Put shortly:
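NFE2L2 transcript level was read by qRT-PCR (housekeeping ACTB/GAPDH/POLR2A normalisation) after 48 h chemical treatment of HepaRG in serum-free induction medium. Duplicate 8-point half-log curves, top 100 uM, 0.5% DMSO vehicle; up- or down-regulation fitted against vehicle.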

Read-out in test [6]: succinate dehydrogenase complex iron sulfur subunit B (SDHB), SDHB (gene 6390)
The experiment in a line: LTEA_HepaRG_SDHB: Life Technologies and Expression Analysis (LTEA) Assay for succinate dehydrogenase complex iron sulfur subunit B (SDHB) using HepaRG (AID 2283528). The settings on record: mRNA level, 48 h; actives raise or lower the signal. The gist of the method: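 Readout is SDHB transcript level by qRT-PCR, normalised to three housekeeping genes and fitted bidirectionally against 0.5% DMSO vehicle. Human HepaRG cells were treated for 48 h at up to 100 uM.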

Read-out in test [7]: Signal transducer and activator of transcription 3 (Homo sapiens) (UniProt P40763)
The experiment in a line: LTEA_HepaRG_STAT3: Life Technologies and Expression Analysis (LTEA) Assay for Signal transducer and activator of transcription (STAT3) using HepaRG (AID 2283529). The settings on record: mRNA level, 48 h; actives raise or lower the signal. The gist of the method: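 STAT3 transcript quantified by qRT-PCR against three housekeeping genes (ACTB, GAPDH, POLR2A), fitted both directions relative to DMSO. HepaRG cultures exposed 48 h to eight half-log concentrations, top 100 uM, 0.5% DMSO, serum-free induction medium.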

Read-out in test [8]: solute carrier (SLCO1B1), SLCO1B1 (gene 10599)
The experiment in a line: LTEA_HepaRG_SLCO1B1: Life Technologies and Expression Analysis (LTEA) Assay for solute carrier (SLCO1B1) using HepaRG (AID 2283530). The settings on record: mRNA level, 48 h; actives raise or lower the signal. The gist of the method: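 Human HepaRG cultures treated for 48 h with an eight-concentration half-log series topping at 100 uM; SLCO1B1 measured by qRT-PCR and fitted bidirectionally relative to DMSO.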

Read-out in test [9]: sulfotransferase 2A1 (SULT2A1), SULT2A1 (gene 6822)
The experiment in a line: LTEA_HepaRG_SULT2A1: Life Technologies and Expression Analysis (LTEA) Assay for sulfotransferase 2A1 (SULT2A1) using HepaRG (AID 2283531). The settings on record: mRNA level, 48 h; actives raise or lower the signal. The gist of the method:
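Gene-expression endpoint in a human liver cell line: SULT2A1 mRNA change after 48 h chemical treatment, curves fitted in both directions relative to 0.5% DMSO vehicle. Concentrations spanned eight half-log steps from 100 uM.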

Read-out in test [10]: Transforming Growth Factor (TGFA), TGFA (gene 7039)
The experiment in a line: LTEA_HepaRG_TGFA: Life Technologies and Expression Analysis (LTEA) Assay for Transforming Growth Factor (TGFA) using HepaRG (AID 2283532). The conditions noted are these: mRNA level, 48 h; actives raise or lower the signal. The gist of the method:
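TGFA transcript quantified by qRT-PCR (Fluidigm arrays) against three housekeeping genes, after 48 hours chemical treatment of HepaRG cells. Top concentration 100 uM with half-log dilutions, 8 points, duplicates, 0.5% DMSO.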

Read-out in test [11]: Transforming Growth Factor (TGFB1), TGFB1 (gene 7040)
The experiment in a line: LTEA_HepaRG_TGFB1: Life Technologies and Expression Analysis (LTEA) Assay for Transforming Growth Factor (TGFB1) Transporter using HepaRG (AID 2283533). The conditions noted are these: mRNA level, 48 h; actives raise or lower the signal. The gist of the method:
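Eight-point concentration-response (max 100 uM, half-log) in HepaRG under serum-free induction conditions, 48 h. TGFB1 mRNA by qRT-PCR, housekeeping-normalized.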

Read-out in the next test: TIMP1, TIMP1 (gene 7076)
The experiment in a line: LTEA_HepaRG_TIMP1: Life Technologies and Expression Analysis (LTEA) Assay for TIMP1 using HepaRG (AID 2283534). The settings on record: mRNA level, 48 h; actives raise or lower the signal. The gist of the method: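 TIMP1 induction or repression in HepaRG cells after 48 h chemical exposure (eight concentrations, highest 100 uM), assessed by normalized qRT-PCR with bidirectional fitting to DMSO controls.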

Read-out in test [12]: Tumor necrosis factor receptor 1 (TNFRSF1A), TNFRSF1A (gene 7132)
The experiment in a line: LTEA_HepaRG_TNFRSF1A: Life Technologies and Expression Analysis (LTEA) Assay for Tumor necrosis factor receptor 1 (TNFRSF1A) using HepaRG (AID 2283535). The conditions noted are these: mRNA level, 48 h; actives raise or lower the signal. Put shortly: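 Assay uses 48 h chemical treatment of differentiated HepaRG monolayers, tested in duplicate at eight concentrations from 100 uM downward in 0.5% DMSO. mRNA is normalized to ACTB, GAPDH and POLR2A, with induction or suppression fitted relative to vehicle.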

Read-out in test [13]: Cellular tumor antigen p53 (Homo sapiens) (UniProt P04637)
The experiment in a line: LTEA_HepaRG_TP53: Life Technologies and Expression Analysis (LTEA) Assay for Tumor Protein P53 (TP53) using HepaRG (AID 2283537). The conditions noted are these: mRNA level, 48 h; actives raise or lower the signal. The gist of the method: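 Read-out is TP53 transcript level by microfluidic qRT-PCR, normalised to three housekeeping genes and fitted bidirectionally against DMSO. Human HepaRG cells received compounds for 48 h, highest concentration 100 uM.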

Read-out in test [14]: UDP glucuronosyltransferase (UGT1A1), UGT1A1 (gene 54658)
The experiment in a line: LTEA_HepaRG_UGT1A1: Life Technologies and Expression Analysis (LTEA) Assay for UDP glucuronosyltransferase (UGT1A1) using HepaRG (AID 2283538). The settings on record: mRNA level, 48 h; actives raise or lower the signal. The gist of the method: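 HepaRG, 48 h chemical exposure (top 100 uM, half-log 8-pt, 0.5% DMSO vehicle), duplicate wells; qRT-PCR (TaqMan, Fluidigm array) for UGT1A1 mRNA, housekeeping-normalized; bidirectional curve fit vs DMSO baseline.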

Read-out in test [15]: UDP glucuronosyltransferase (UGT1A6), UGT1A6 (gene 54578)
The experiment in a line: LTEA_HepaRG_UGT1A6: Life Technologies and Expression Analysis (LTEA) Assay for UDP glucuronosyltransferase (UGT1A6) using HepaRG (AID 2283539). The conditions noted are these: mRNA level, 48 h; actives raise or lower the signal. Put shortly: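 Measures mRNA change in HepaRG hepatic cells exposed 48 h to chemicals (eight-point, maximum 100 uM, 0.5% DMSO vehicle) in serum-free induction medium. Expression normalized to endogenous controls; DMSO served as negative control and baseline.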

Read-out in test [16]: X-box binding protein 1 (XBP1), XBP1 (gene 7494)
The experiment in a line: LTEA_HepaRG_XBP1: Life Technologies and Expression Analysis (LTEA) Assay for X-box binding protein 1 (XBP1) using HepaRG (AID 2283540). The conditions noted are these: mRNA level, 48 h; actives raise or lower the signal. The gist of the method: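 Eight concentrations (half-log, highest 100 uM, 0.5% DMSO) tested in duplicate on HepaRG cells over 48 h in serum-free induction medium; qRT-PCR of XBP1 normalised to ACTB, GAPDH, POLR2A.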

A short description of test [17]: LTEA_HepaRG_LDH_cytotoxicity: Cytotoxicity Assessment in the Life Technologies and Expression Analysis (LTEA) Assay (AID 2283563; active = hit-call score of the fitted dose curve at least 0.9, where 1 is the maximum). The gist of the method:
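Spent-medium LDH after 48 h chemical exposure of HepaRG cells in serum-free induction medium; eight concentrations, half-log dilutions from 100 uM, duplicate wells, fitted upward relative to 0.5% DMSO.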

The nature of test [18]: ATG_XTT_Cytotoxicity: Cytotoxicity Assessment in the Attagene TRANS-FACTORIAL HepG2 Assay (AID 2283584; active = hit-call score of the fitted dose curve at least 0.9, where 1 is the maximum). The gist of the method: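 24 h chemical exposure of reporter-transfected HepG2; XTT signal loss vs DMSO indicates cytotoxicity.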
Read-out in test [19]: Thyroid Hormone Responsive (THRSP), THRSP (gene 7069)
The experiment in a line: LTEA_HepaRG_THRSP: Life Technologies and Expression Analysis (LTEA) Assay for Thyroid Hormone Responsive (THRSP) using HepaRG (AID 2283536). The conditions noted are these: mRNA level, 48 h; actives raise or lower the signal. The gist of the method: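 THRSP transcript quantified by Fluidigm qRT-PCR against three housekeeping genes after 48 h chemical exposure of HepaRG cells in serum-free induction medium; eight-point half-log series, top 100 uM, 0.5% DMSO vehicle, duplicate wells.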

Sequence of Nuclear factor erythroid 2-related factor 2 (Homo sapiens) (Q16236 whole entry, looked up): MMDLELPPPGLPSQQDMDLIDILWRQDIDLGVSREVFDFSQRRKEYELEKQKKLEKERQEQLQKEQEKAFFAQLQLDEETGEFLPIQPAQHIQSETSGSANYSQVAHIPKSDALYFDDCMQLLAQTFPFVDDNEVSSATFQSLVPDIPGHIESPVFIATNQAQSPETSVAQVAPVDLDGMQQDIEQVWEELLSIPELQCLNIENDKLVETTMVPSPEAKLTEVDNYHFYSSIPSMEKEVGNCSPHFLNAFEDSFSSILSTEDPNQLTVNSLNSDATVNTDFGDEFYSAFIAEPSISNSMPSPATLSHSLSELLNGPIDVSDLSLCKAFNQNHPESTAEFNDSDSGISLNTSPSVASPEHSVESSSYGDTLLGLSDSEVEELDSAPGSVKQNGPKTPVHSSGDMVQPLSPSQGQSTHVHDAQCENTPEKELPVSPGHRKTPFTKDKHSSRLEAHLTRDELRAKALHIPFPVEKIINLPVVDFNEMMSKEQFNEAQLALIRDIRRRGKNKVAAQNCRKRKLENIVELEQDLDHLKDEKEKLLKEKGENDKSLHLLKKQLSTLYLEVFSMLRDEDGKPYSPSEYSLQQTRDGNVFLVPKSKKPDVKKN
Sequence of Signal transducer and activator of transcription 3 (Homo sapiens) (P40763 whole entry, looked up): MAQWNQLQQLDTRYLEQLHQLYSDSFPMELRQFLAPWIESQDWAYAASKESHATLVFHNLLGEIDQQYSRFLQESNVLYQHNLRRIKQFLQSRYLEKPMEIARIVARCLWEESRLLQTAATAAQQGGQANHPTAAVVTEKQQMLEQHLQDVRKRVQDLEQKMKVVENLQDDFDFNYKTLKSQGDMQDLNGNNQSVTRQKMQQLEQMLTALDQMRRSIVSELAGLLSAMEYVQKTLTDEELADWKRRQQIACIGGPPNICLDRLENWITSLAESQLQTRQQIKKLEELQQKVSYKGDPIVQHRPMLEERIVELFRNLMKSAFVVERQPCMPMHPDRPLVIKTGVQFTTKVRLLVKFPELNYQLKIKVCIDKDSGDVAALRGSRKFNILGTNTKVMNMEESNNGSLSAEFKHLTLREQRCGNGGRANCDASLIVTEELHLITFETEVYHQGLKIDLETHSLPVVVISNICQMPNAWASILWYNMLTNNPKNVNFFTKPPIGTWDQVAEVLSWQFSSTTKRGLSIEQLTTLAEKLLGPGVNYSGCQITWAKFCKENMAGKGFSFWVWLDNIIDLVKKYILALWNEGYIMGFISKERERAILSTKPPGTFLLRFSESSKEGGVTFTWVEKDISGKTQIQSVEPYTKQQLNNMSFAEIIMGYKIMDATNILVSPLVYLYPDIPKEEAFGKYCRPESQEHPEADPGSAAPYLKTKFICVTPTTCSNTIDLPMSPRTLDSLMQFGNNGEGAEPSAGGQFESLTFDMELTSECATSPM
Sequence of Cellular tumor antigen p53 (Homo sapiens) (P04637 whole entry, looked up): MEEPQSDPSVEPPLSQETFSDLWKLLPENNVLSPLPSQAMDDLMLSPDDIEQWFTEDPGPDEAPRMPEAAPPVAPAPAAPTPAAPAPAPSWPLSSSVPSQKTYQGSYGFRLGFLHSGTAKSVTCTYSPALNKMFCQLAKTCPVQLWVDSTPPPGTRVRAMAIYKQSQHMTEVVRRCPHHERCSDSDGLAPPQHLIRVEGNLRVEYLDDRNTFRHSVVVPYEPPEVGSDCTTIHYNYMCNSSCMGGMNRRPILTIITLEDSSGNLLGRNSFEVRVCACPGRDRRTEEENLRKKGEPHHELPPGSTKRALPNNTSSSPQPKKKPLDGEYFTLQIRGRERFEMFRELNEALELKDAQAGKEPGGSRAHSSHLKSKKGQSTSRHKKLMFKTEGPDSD

Take `CC(C)CCCCCCCOC(=O)CCCCC(=O)OCCCCCCCC(C)C`: the result in [1], in [2], in test [3], in test [4], in [5] and in test [6] was inactive. Besides, the outcome was “inactive” in test [7]; “inactive” in [8]; “inactive” in test [9]; “inactive” in test [10]; “inactive” in [11]; “inactive” with TIMP1, TIMP1 (gene 7076). In addition, the call in [12], in test [13], in test [14], in test [15], in test [16] and in test [17] was inactive. In [18], the outcome was inactive.

With `CCCCCCCCO`, the compound was classed as inactive in test [1], in [2], in test [3], in test [4], in test [5] and in test [6]. The outcome in [7] was “inactive”; in [8], “inactive”; in [9] it was “inactive”; in test [10], “inactive”; in test [11], “inactive”; with TIMP1, TIMP1 (gene 7076), “inactive”. Moreover, the compound was called inactive in test [12], in test [19], in test [13], in test [14], in test [15] and in test [16]. In addition, in [17], the compound was called inactive.

One may read the AC50 as the concentration giving half of the maximal activity seen. For `CC[C@H]1CC[C@H](NCc2cc3c(cc2OC)[C@H]2C[C@H]2C(=O)N3C)[C@H](c2ccccc2)N1`, the result in test [1], in test [2], in test [3], in test [4], in [5] and in test [6] was inactive. Besides, the outcome in test [7] is “inactive”; in [8] it was “inactive”; in test [10], “inactive”; in test [11] it was “inactive”; in the test with TIMP1, TIMP1 (gene 7076), “inactive”; in test [12], “inactive”. Besides, the compound was called inactive in test [13], in test [15] and in test [17]. In addition, the AC50 is 50 µM (active) in test [9] and 19 µM (active) in test [14].

Take `O=C(O)c1cc(N=Nc2ccc(S(=O)(=O)Nc3ccccn3)cc2)ccc1O`: the call in test [1], in test [2], in test [3], in test [4], in test [5] and in test [6] was inactive. The compound was called inactive in test [7], in test [8], in [9], in [11], in [12] and in test [13]. Also, the outcome in [14], in test [15], in test [16], in test [17] and in [18] was inactive.
